Records with an inconclusive call do not appear. Unmarked numbers belong to inactive results. Calls of active or inactive are those of the source. The call rests on the fitted dose curve; in most records, active means well fitted inhibition curve with a large enough effect; inconclusive means small, poorly fitted or top-dose-only effect; inactive means no such curve, though single readings can be large or run the other way.
assay: Confirmation assay for measurement of the activity of small molecule inhibitors on Zika virus induced Caspase-3 activity in human astrocytoma cells; conditions: SNB-19 ZIKV-induced caspase-3/7, luminescence, 6 h; series mostly up to 46.1 µM; activity change, negative = inhibition: at the top concentration
Source text: National Center for Advancing Translational Sciences [NCATS] Johns Hopkins University School of Medicine Florida State University Assay Overview: Increase in the Caspase-3 activity indicates an activation of apoptosis cell death pathway caused by Zika virus infection in certain types of neuronal cells including human neural progenitor cells (hNPCs), astrocytes, and astrocytoma cell line (SNB-19). This cell-based caspase-3 activity assay measures the increased caspase-3 activity in the astrocytoma cell line (SNB-19) after a 6-hour Zika virus infection with a luminescence readout. A decrease in the luminescence signal in this assay by small molecule treatment indicates an inhibitory effect of that small molecule on the Zika virus induced caspase-3 activity that may correlate with its effect on reduction of Zika virus caused cell death.
Assay Protocol Summary: The medium for SNB-19 cells is composed of RPMI 1640 (ATCC, Cat.# 30-2001), 10% fetal bovine serum (FBS) (GE healthcare Life Sciences, Cat.# SH30071.03), and 1% Pen/Strep (Gibco, Cat.# 15140-122). A Caspase-Glo 3/7 assay kit (catalog number G8092; Promega, Madison, WI) was used to detect caspase-3 activity induced by Zika virus infection in human cells. The reagent mixture was reconstituted as described in the protocol from the manufacturer. Polystyrene tissue culture treated and PDL coated white plates were obtained from Greiner Bio-One (Monroe, NC). Cells were seeded in 384- or 1536-well assay plates and cultured at 37 C with 5% CO2 for 16 to 20 hours. The typical cell seeding density in the 1536-well plate assay is 250 cells/well in 3ul medium for SNB-19 cells in tissue culture treated plates. Compounds were added to cells and incubated for one hour before addition of ZIKV solution to cells (2 FFU/cell). After incubation at 37 C with 5% CO2 for 6 hours, the reagent mixture of Caspase-Glo 3/7 assay kit was added to each well, followed by incubation at room temperature for 30 minutes. The luminescence intensity of the assay plates was measured using a ViewLux plate reader (PerkinElmer). Data were normalized by using the cell-containing wells without ZIKV as a negative control (0% induction of caspase 3/7 activity) and wells containing ZIKV infected cells (Caspase-3 activity induced) as a positive control (100% induction of caspase 3 activity). The percentage inhibitions of the increased Caspase-3 activity by small molecule inhibitors were then calculated.

Row | SMILES | activity change, negative = inhibition | Potency
1 | CNC1[C@H](O)C(O[C@@H]2C(O)C(O[C@H]3O[C@H]([C@@H](C)NC)CC[C@H]3N)[C@@H](N)C[C@H]2N)OC[C@]1(C)O (stereo not given in full) | 16.6% | –
2 | C[C@H](NC(=O)C(=O)Nc1ccccc1C(C)(C)C)C(=O)N[C@@H](CC(=O)O)C(=O)COc1c(F)c(F)cc(F)c1F | – | 0.615 µM (active)
3 | O=C1c2ccccc2C(=O)c2c(NCCc3ccc(O)cc3)ccc(NCCc3ccc(O)cc3)c21 | -30.1% | –
4 | O=C(O)c1cccc(-c2noc(-c3ccccc3F)n2)c1 | – | 3.46 µM (active)
5 | COc1ccc(-c2cc(=S)ss2)cc1 | – | 15.5 µM (active)
6 | COc1ccc2nc(NC(=O)Nc3ccccc3)sc2c1 | – | 21.8 µM (active)
7 | CS(=O)(=O)c1ccc(-c2cn3ccccc3n2)cc1 | – | 4.35 µM (active)
8 | CC(C(=O)O)c1ccc(C(=O)c2ccccc2)s1 (stereo not given) | – | 8.69 µM (active)
9 | C[C@@H]1CCN(C(=O)CC#N)C[C@H]1N(C)c1ncnc2[nH]ccc12 | 5.55% | –
10 | CN(C)c1ccc(N=NS(=O)(=O)O)cc1 | -21.5% [at 88.3 µM] | –
11 | O=C(O)c1cc([N+](=O)[O-])ccc1NCCCc1ccccc1 | – | 19.5 µM (active)
12 | O=C(O)CCC(=O)c1ccc(-c2ccccc2)cc1 | – | 24.5 µM (active)
13 | CCCCC1C(=O)N(c2ccccc2)N(c2ccc(O)cc2)C1=O (stereo not given) | 22.7% | –
14 | Cc1ccc(O)c(N=Nc2ccccc2)n1 | – | 5.48 µM (active)
15 | O=c1c2ccccc2nc2n1CCc1c-2[nH]c2ccccc12 | – | 4.89 µM (active)
16 | CN(C)CCCSc1ccccc1NC(=O)/C=C/c1ccccc1 | – | 8.69 µM (active)
17 | CN(C)c1cc(NC(=O)CNC(C)(C)C)c(O)c2c1C[C@@H]1C[C@H]3[C@H](N(C)C)C(=O)C(C(N)=O)=C(O)[C@@]3(O)C(=O)C1=C2O | -7.85% | –
18 | Nc1ccc(-c2ccc3ccccc3n2)cc1 | – | 6.9 µM (active)
19 | O=S(=O)(O)c1ccc2nc(-c3ccccc3)[nH]c2c1 | – | 1.73 µM (active)
20 | O=C(O)Cc1ccc(-c2ccccc2)cc1 | -25.3% | –

Row | SMILES | activity change, negative = inhibition | Potency
21 | CC(C(=O)O)c1ccc(-c2ccccc2)c(F)c1 (stereo not given) | -11.9% | –
22 | O=C(Nc1cc2cc[nH]c2cn1)c1ccccc1 | – | 4.35 µM (active)
23 | Cc1nc(N)sc1-c1ccnc(Nc2ccc(N3CCOCC3)cc2)n1 | -13.1% | –
24 | O=C(Oc1ccccc1)c1cccc(C(=O)Oc2ccccc2)c1 | – | 4.47 µM (active)
25 | CCC(C)SSc1ncc[nH]1 (stereo not given) | 1.05% | –
26 | CCCCCCOc1ccccc1C(N)=O | 8.7% | –
27 | Cc1cc(O)c2ccccc2c1O | -11.1% | –
28 | Oc1ccc(/C=C/c2cc(O)cc(O)c2)cc1 | – | 13.8 µM (active)
29 | O=C(/C=C/c1ccc(O)cc1)c1ccc(O)cc1O | – | 2.45 µM (active)
30 | Clc1ccccc1-c1nc(-c2ccncc2)no1 | – | 7.74 µM (active)
31 | CC(C)c1ccc2oc3nc(N)c(C(=O)O)cc3c(=O)c2c1 | – | 1.95 µM (active)
32 | CC(C)OC(=O)CCCC=CC[C@@H]1[C@H](C=C[C@@H](O)COc2cccc(C(F)(F)F)c2)[C@H](O)C[C@@H]1O | 16.3% | –
33 | CC(=C(CCOC(=O)C(C)C)SSC(CCOC(=O)C(C)C)=C(C)N(C=O)Cc1cnc(C)nc1N)N(C=O)Cc1cnc(C)nc1N | -17% | –
34 | C=C1C(=O)[C@@]23C(CC[C@@H]1[C@H]2O)[C@@]12CO[C@]3(O)[C@@H](O)[C@@H]1C(C)(C)CC[C@@H]2O (stereo not given in full) | 30.6% | –
35 | Cc1c(NC(=O)c2ccc(C(C)(C)C)cc2)cccc1-c1cn(C)c(=O)c(Nc2ccc(C(=O)N3CCOCC3)cc2)n1 | -15.3% | –
36 | O=C(Nc1ccc(C(=O)O)c(O)c1)c1ccccc1 | – | 6.15 µM (active)
37 | CN1CC(=O)N2C(Cc3c([nH]c4ccccc34)[C@H]2c2ccc3c(c2)OCO3)C1=O (stereo not given in full) | 1.76% | –
38 | CCOC1OC(=O)C[C@H]1NC(=O)[C@@H]1CCCN1C(=O)[C@@H](NC(=O)c1ccc(N)c(Cl)c1)C(C)(C)C (stereo not given in full) | -20.4% | –
39 | O=C(Nc1ccc(OC(F)(F)F)cc1)c1sccc1NCc1ccnc2ccccc12 | – | 6.9 µM (active)
40 | NC(=O)c1cccc2[nH]c(-c3ccc([C@H]4CCCN4)cc3F)nc12 | – | 17.3 µM (active)
